Source: PubChem BioAssay AID504339 (National Center for Advancing Translational Sciences (NCATS), 2011)
The campaign covered roughly 390,000 compounds. About 17,000 (4.4%) were called active. A call without a number means that no potency is given here. Inconclusive results (about 8%) are left out. Calls come from the whole dose curve; as a rule, active = well fitted inhibition curve with a large enough effect; inconclusive = small, poorly fitted or top-dose-only effect; inactive = no such curve, though single readings can be large or run the other way. This excerpt belongs to a sample that is enriched for actives.

What follows are molecules tested against Lysine-specific demethylase 4A (Homo sapiens) (UniProt O75164) (assay: qHTS Assay for Inhibitors of JMJD2A-Tudor Domain). Settings: AlphaScreen JMJD2A-Tudor / H3K4me3 peptide binding; series mostly up to 114 µM.
Sequence of Lysine-specific demethylase 4A (Homo sapiens) (O75164 whole entry, looked up, the tested form may be a part): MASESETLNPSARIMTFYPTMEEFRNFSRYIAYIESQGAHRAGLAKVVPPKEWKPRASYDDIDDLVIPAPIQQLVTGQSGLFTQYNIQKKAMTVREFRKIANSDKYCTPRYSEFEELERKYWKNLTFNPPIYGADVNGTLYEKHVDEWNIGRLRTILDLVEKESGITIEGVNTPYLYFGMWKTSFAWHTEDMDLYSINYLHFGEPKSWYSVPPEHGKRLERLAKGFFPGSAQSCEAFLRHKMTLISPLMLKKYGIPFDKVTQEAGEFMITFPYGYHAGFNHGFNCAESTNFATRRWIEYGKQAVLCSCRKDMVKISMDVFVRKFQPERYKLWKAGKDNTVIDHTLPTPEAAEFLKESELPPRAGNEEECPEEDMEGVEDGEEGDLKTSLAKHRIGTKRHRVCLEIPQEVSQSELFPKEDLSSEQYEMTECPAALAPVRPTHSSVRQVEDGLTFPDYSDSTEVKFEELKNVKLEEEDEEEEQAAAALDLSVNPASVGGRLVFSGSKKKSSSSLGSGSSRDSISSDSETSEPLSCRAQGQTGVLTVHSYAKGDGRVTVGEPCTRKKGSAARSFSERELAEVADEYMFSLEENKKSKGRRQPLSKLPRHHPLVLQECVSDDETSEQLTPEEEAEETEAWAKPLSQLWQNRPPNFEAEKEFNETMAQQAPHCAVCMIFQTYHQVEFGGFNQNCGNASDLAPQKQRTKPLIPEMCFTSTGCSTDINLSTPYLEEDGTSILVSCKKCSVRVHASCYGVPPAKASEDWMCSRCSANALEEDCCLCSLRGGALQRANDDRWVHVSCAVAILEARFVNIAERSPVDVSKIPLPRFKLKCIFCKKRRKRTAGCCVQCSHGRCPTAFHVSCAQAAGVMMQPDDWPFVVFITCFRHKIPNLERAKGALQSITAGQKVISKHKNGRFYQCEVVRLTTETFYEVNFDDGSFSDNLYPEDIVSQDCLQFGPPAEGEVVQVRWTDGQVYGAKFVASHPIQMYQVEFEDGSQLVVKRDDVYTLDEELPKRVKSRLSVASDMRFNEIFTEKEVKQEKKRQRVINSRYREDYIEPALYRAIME
Note: nearly all actives have a fitted effect of over 50% in size.
Potency is the fitted concentration of half-maximal effect.

Row | SMILES | Potency
1 | O=C1CCc2cc(S(=O)(=O)Nc3cccc(Oc4ccccc4)c3)ccc2N1 | inactive
2 | O=C(c1ccc(CS(=O)(=O)c2ccccc2)o1)N1CCN(c2ccccc2)CC1 | 56.2 µM (active)
3 | O=C(Nc1cccc(Cl)c1N1CCOCC1)c1ccc2c(c1)OCCO2 | inactive
4 | CCN(C(=O)Cn1cc(S(=O)(=O)N2CCN(c3ccccc3F)CC2)c2ccccc2c1=O)c1ccc(C)c(C)c1 | inactive
5 | Cc1ccc(NC(=O)CCC(=O)N/N=C/c2ccco2)c(C)c1 | inactive
6 | CCCCN(C)CCCNC(=O)CN1N=C(c2ccc(OC)cc2)CCC1=O | inactive
7 | CCOc1ccccc1NC(=O)CN1CCCN(Cc2cccc(Cl)c2)S1(=O)=O | inactive
8 | CCOc1cc(CNC(=O)c2sc3ncnc(N(C)C4CCCCC4)c3c2C)ccc1OC | inactive
9 | C=CCNCCCCOc1ccccc1 | inactive
10 | CC1=C(N2CCN(c3ncccn3)CC2)CCC1=O | inactive
11 | CCOC(=O)COc1cc(OCC(=O)OCC)c2c(=O)cc(-c3ccccc3)oc2c1 | inactive
12 | COC(=O)C(C)C1Sc2ccccc2NC1=O (stereo not given) | inactive
13 | Fc1ccc(-c2nn(-c3ccccc3Cl)c3c2cnc2ccccc23)cc1 | inactive
14 | Cc1ccc(-c2nnc(SCC(=O)NCc3ccccc3)nc2-c2ccc(C)cc2)cc1 | inactive
15 | CCC(CC)c1nn2cc(-c3ccccc3)nc2s1 | inactive
16 | CCOC(=O)c1c(C)oc2ccc(N(C(=O)c3ccncc3)S(=O)(=O)c3ccc(CC)cc3)cc12 | inactive
17 | O=C(c1cc2ccccc2s1)N1CCN(c2ccccn2)CC1 | inactive
18 | COc1ccc(COCC(O)CN2CCC(C(N)=O)CC2)cc1 (stereo not given) | inactive
19 | CC(=O)NC(c1cccs1)c1cc(Cl)c2cccnc2c1O (stereo not given) | inactive
20 | Cc1c(-c2nsc(NC(=O)c3cccc(Cl)c3)n2)nnn1-c1ccccc1C(F)(F)F | inactive
21 | COc1ccc(CCNC(=O)COC(=O)c2ccc[nH]c2=O)cc1 | 31.6 µM (active)
22 | CCCCN(C)CCC(=O)Nc1ccc(Cl)cc1 | inactive
23 | Cc1ccc(S(=O)(=O)N2CCN(c3nc(-n4cnc5ccccc54)nc4ccccc34)CC2)cc1 | inactive
24 | CCCSc1ncccc1C(=O)O | inactive
25 | COc1cccc(-c2n[nH]c3c2C(c2cccc(O)c2)N(C)C3=O)c1 (stereo not given) | inactive

Row | SMILES | Potency
26 | CCOC(=O)c1c(C)[nH]c(C)c1S(=O)(=O)N(C)CC(=O)N1CCN(c2ccccc2)CC1 | inactive
27 | O=C(Nc1nnc(-c2ccco2)o1)c1ccc(S(=O)(=O)N2CCOCC2)cc1 | 79.4 µM (active)
28 | Cc1ccc2c(c1)C1CN(C)CCC1N2C(=S)Nc1ccc(OC(F)F)cc1 (stereo not given) | inactive
29 | CCCCCn1c(=O)[nH]c2cc(C(=O)NCCN(C)CCCC)ccc2c1=O | inactive
30 | CCOC(=O)c1c(SCC(=O)Nc2cccc(C)c2C)nc(=O)[nH]c1C | inactive
31 | Cc1cc(C)nc(NS(=O)(=O)c2ccc(NC(=O)c3cc(=O)c4ccc(C)c(C)c4o3)cc2)n1 | inactive
32 | Cc1ccc(C)c(N2CCN(C(=O)Cn3nc(C)c4sc5ccccc5c4c3=O)CC2)c1 | 12.6 µM (active)
33 | COc1cccc(N=C2SC(C(=O)Nc3cccc(Cl)c3)CC(=O)N2C)c1 (stereo not given) | inactive
34 | O=C(CSc1ncn[nH]1)Nc1ccnc2ccccc12 | inactive
35 | COC(=O)c1cc(NC(=O)c2sc3ccccc3c2Cl)cc(C(=O)OC)c1 | inactive
36 | CC(NS(=O)(=O)c1ccccc1)c1n[nH]c(=S)n1-c1ccccc1 (stereo not given) | 25.1 µM (active)
37 | COc1ccc(CNC(=O)CSCc2nc(-c3ccccc3F)oc2C)cc1 | inactive
38 | COc1ccc(-c2nc3scc(CCNS(=O)(=O)c4cc(F)ccc4OC)n3n2)cc1OC | inactive
39 | CC(=O)N1CCc2cc(S(=O)(=O)NC(Cc3ccccc3)C(=O)NCc3ccc(C)cc3)ccc21 (stereo not given) | inactive
40 | N#Cc1nc(NCc2ccc(Cl)c(Cl)c2)c2ncn(CCCO)c2n1 | inactive
41 | CCOc1ccccc1NC(=O)CN1CCN(S(=O)(=O)c2ccc(Br)cc2)CC1 | inactive
42 | O=C(O)c1cscn1 | 4.47 µM (active)
43 | Cc1cc(C)n2nc(C(=O)N3CCN(Cc4ccc5c(c4)OCO5)CC3)nc2n1 | inactive
44 | COc1ccccc1N1CCN(c2ncnc3onc(-c4cccc(Cl)c4)c23)CC1 | inactive
45 | O=C(CN1CCN(c2ccccn2)CC1)Nc1ccc(Br)cc1 | inactive
46 | CCOc1ccccc1N(CC)C(=O)c1cc2ccc3cccnc3c2[nH]1 | inactive
47 | Cc1c(NC(=O)Cc2ccccc2)cccc1-c1nc2cccnc2s1 | inactive
48 | CCCN1CCN(CCCNC(=O)Cn2nc(CC)n3c(cc4occc43)c2=O)CC1 | inactive
49 | CCCCn1c(CNC(=O)C23CC4CC(CC(C4)C2)C3)nnc1SCC(=O)Nc1ccc(C)cc1 | inactive
50 | CCc1ccc2c(c1)C1(NN=C(c3ccccc3)S1)C(=O)N2 (stereo not given) | 56.2 µM (active)

Row | SMILES | Potency
51 | O=C(COc1ccc(Cl)cc1Cl)N/N=C/c1ccccn1 | inactive
52 | CCC(C)(C)NC(=O)C(c1ccc(OC)cc1)N(C(=O)CCC(=O)Nc1cc(C)on1)c1ccc(OC)cc1OC (stereo not given) | inactive
53 | C#CCOCCOCCOCCNc1nc(N2CCN(C(=O)CCCCCCCCCCNC(=O)[C@H]([C@@H](C)CC)n3cc(CCCCN=C(N)N)nn3)CC2)nc(N2CCN(C(=O)CCCCCCCCCCNC(=O)[C@H](CO)n3cc(CCCSC)nn3)CC2)n1 | 20 µM (active)
54 | COc1ccc(C)cc1-n1nnnc1SCc1nc2ccccc2c(=O)[nH]1 | inactive
55 | Cc1cc(C)c2oc(C(=O)Nc3ccc(S(=O)(=O)N(C)c4ccccc4)cc3)cc(=O)c2c1 | inactive
56 | Cc1ccc(C(C)C)cc1OCC(=O)Nc1ccccc1N1CCCC1 | inactive
57 | O=C(CCSCc1cccc(F)c1)NCc1ccccc1 | inactive
58 | CCCCN1C(=O)CCC(C(=O)O)C1c1ccc(OC)cc1 (stereo not given) | 89.1 µM (active)
59 | COc1ccc(N=C2C=CC(=O)O2)cc1 | 79.4 µM (active)
60 | CN(C)CCOc1cccc(Br)c1 | 3.55 µM (active)
61 | CCOc1nc(NCCN2CCOCC2)nc(Nc2ccc(C)cc2)n1 | inactive
62 | Nc1ccccc1SC(C[N+](=O)[O-])c1ccccc1 (stereo not given) | 6.31 µM (active)
63 | O=S(=O)(NC1CCCCC1)c1ccc(F)c2ccccc12 | inactive
64 | Cc1ccc(C)c(N2CCN(Cc3nnc(-c4ccccc4)o3)CC2)c1 | inactive
65 | Cc1ccc(NC(=O)NC(=O)N(C2CCCCC2)S(=O)(=O)c2ccccc2)cc1 | 70.8 µM (active)
66 | COc1ccc(CNC(=O)CSc2n[nH]c(-c3ccc(F)cc3)n2)cc1 | inactive
67 | COc1ccccc1N1CCN(C2C(=O)c3ccccc3N2C(C)=O)CC1 (stereo not given) | inactive
68 | O=S(=O)(NCCc1nnc2ccc(SCc3ccc(Cl)cc3Cl)nn12)c1ccccc1 | inactive
69 | COC(=O)CCNC(=O)c1ccc2[nH]c(C)c(C)c2c1 | inactive
70 | O=C(Nc1ccccc1)N1CCC(C(=O)N2CCN(Cc3ccccc3)CC2)CC1 | inactive
71 | O=C(CCn1c(=S)[nH]c2ccccc2c1=O)NCCCN1CCCC1=O | 17.8 µM (active)
72 | Cc1cc(C)c(-c2n[nH]c3c2C(c2ccccc2F)N(CCO)C3=O)c(O)c1 (stereo not given) | inactive
73 | Cc1nc2ccccn2c(=O)c1NC(=O)c1c(F)cccc1F | inactive
74 | Cn1c(=O)c2sccc2n2c(CCC(=O)NCc3ccccc3Cl)nnc12 | inactive
75 | CCOc1ccc(CCNC(=O)c2c(C)oc3ncn(C)c(=O)c23)cc1 | inactive

Row | SMILES | Potency
76 | O=C(CCc1cn(Cc2ccc(F)cc2)c2ccccc12)NC1CCCCC1 | inactive
77 | COc1cccc(NC(=O)N(Cc2cn(C)c3ccccc23)C2CCCCCC2)c1 | inactive
78 | Cc1cccc(NC(=O)CSc2ncc(-c3ccccc3)[nH]2)c1C | inactive
79 | CCN(CC)CCOc1ccc2c(c1)C(=NNC(=O)c1ccccn1)c1cc(OCCN(CC)CC)ccc1-2 | 25.1 µM (active)
80 | O=C(Nc1ccccc1)Oc1cccc2cccnc12 | 15.8 µM (active)
81 | CC(C)Cn1c(-c2ccc(S(=O)(=O)N3CCOCC3)cc2)csc1=Nc1cc(Cl)ccc1Cl | inactive
82 | CC(C)n1c(=S)[nH]c2cc(C(F)(F)F)ccc21 | inactive
83 | CCc1cccc(C)c1Nc1c(-c2ccc(N(C)C)cc2)nc2ncccn12 | 35.5 µM (active)
84 | Cn1c(=O)c2c(SCC(=O)N3CCc4ccccc43)nc(-c3ccc(Cl)cc3)nc2n(C)c1=O | inactive
85 | COC(=O)c1c(NC(=O)CCCOc2ccccc2)sc2c1CCC(C)C2 (stereo not given) | inactive
86 | CC(C)CC(=O)NC(=S)NNC(=O)c1cccc([N+](=O)[O-])c1 | inactive
87 | COc1ccc(-c2nc(CN3CCN(c4ncccn4)CC3)c(C)o2)cc1C | inactive
88 | CCOC(=O)c1cc2c(=O)n3ccccc3nc2n(CCCOC)c1=NC(=O)C(C)(C)Oc1ccc(Cl)cc1 | inactive
89 | OCc1cnc(SCc2ccc(F)cc2)n1Cc1ccc(F)cc1 | inactive
90 | CCS(=O)(=O)N1CCC(n2c(C)nc3cccnc32)CC1 | inactive
91 | CCCCC(CC(C)O)c1n[nH]c(=S)n1-c1ccccc1 (stereo not given) | 28.2 µM (active)
92 | CCC1CCCCN1S(=O)(=O)c1ccc(NC(=O)c2cc(=O)c3ccccc3o2)cc1 (stereo not given) | inactive
93 | CSC1=N/C(=C\C=C\c2cccs2)C(=O)S1 | 12.6 µM (active)
94 | COc1ccccc1N1CCN(/N=C\C(Br)=C\c2ccccc2)CC1 | 39.8 µM (active)
95 | C/C(=N/NC(=O)CCc1ccccc1)c1ccco1 | inactive
96 | CN(Cc1ccccc1)C(=O)c1cn(C)c2ccc(S(=O)(=O)N3CCCCC3)cc2c1=O | inactive
97 | O=C(NCCN1C(=O)C2C3C=CC(C3)C2C1=O)Nc1ccccn1 (stereo not given) | inactive
98 | Cc1cc(C(=O)NNC(=S)NC(C)c2ccccc2)cs1 (stereo not given) | inactive
99 | Cc1ccc(CCNC(=O)c2ccc(CS(=O)(=O)Cc3cccc(C)c3)o2)cc1 | inactive
100 | CCc1ccc(CN(Cc2ccco2)C(=O)COc2ccc(Cl)c(C)c2)cc1 | inactive
